# Source: the supplement of paper PMC6609913
# Structures can show the parent of a compound that is named as a salt. ± gives the standard deviation of the averaged measurements. Whole data set: some 1,300 compounds, median “normalised cell viability” near 1, cut for the lowest 2% near 0.14. The entries come from a sample that favours the lowest values as a whole.
# Tested on: V-C8 (BRCA2-deficient hamster cells)
# Assay: normalised cell viability (fraction of plate median); higher = more viable cells (less toxic)
# Conditions: 5 µM
# In short: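 BRCA2-deficient hamster V-C8 cells and BRCA2-restored V-C8 cells were plated in 96-well plates, and library drugs were added 24 h later at 5 μM in 100 μl medium. Exposure lasted 3 days in screen 1 and 6 days in screen 2, next to solvent-only wells. Viability was then read by resazurin assay, median-plate normalised and averaged across triplicate wells.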
SMILES,normalised cell viability (treatment time: 3 days),normalised cell viability (treatment time: 6 days)
Cc1ccc(S(=O)(=O)NC(=O)NN2CC3CCCC3C2)cc1 (stereo unspecified) [Gliclazide],1.04 ± 0.049,0.979 ± 0.091
Clc1ccc(C(Cn2ccnc2)OCc2ccsc2Cl)c(Cl)c1 (stereo unspecified) [Tioconazole],0.97 ± 0.046,0.966 ± 0.059
CC(C)(C)C(=O)OCOC(=O)[C@@H]1N2C(=O)[C@@H](/N=C/N3CCCCCC3)[C@H]2SC1(C)C [Pivmecillinam hydrochloride],0.959 ± 0.056,1.01 ± 0.039
C[C@H]1NC(=O)NC1=O [Methylhydantoin-5-(D)],0.968 ± 0.032,0.954 ± 0.077
CCN(CC)C(=O)Nc1ccc(OCC(O)CNC(C)(C)C)c(C(C)=O)c1 (stereo unspecified) [Celiprolol HCl],1.13 ± 0.12,0.988 ± 0.031
CC(C)OC(=O)CCC/C=C\C[C@@H]1[C@@H](CC[C@@H](O)CCc2ccccc2)[C@H](O)C[C@@H]1O [Latanoprost],1.13 ± 0.11,1.05 ± 0.041
Cc1cn([C@H]2C=C[C@@H](CO)O2)c(=O)[nH]c1=O [Stavudine],1.05 ± 0.077,1.23 ± 0.35
CCN(CC)CCN[C@@H](C(=O)OCCC(C)C)c1ccccc1 [Camylofine chlorhydrate],1.07 ± 0.065,0.978 ± 0.027
CCOC(=O)Nc1ccc2c(c1)N(C(=O)CCN1CCOCC1)c1ccccc1S2 [Moricizine hydrochloride],1.1 ± 0.13,1.13 ± 0.083
"CCN(CC)CCOc1ccc(C(=C(Cl)c2ccccc2)c2ccccc2)cc1 [Clomiphene citrate (Z,E)]",0.142 ± 0.002,0.118 ± 0.011
COC1=C(OC)C(=O)C(CCCCCCCCCCO)=C(C)C1=O [Idebenone],0.648 ± 0.036,0.713 ± 0.04
COCCOC(=O)C1=C(C)NC(C)=C(C(=O)OC/C=C/c2ccccc2)C1c1cccc([N+](=O)[O-])c1 (stereo unspecified) [Cilnidipine],0.98 ± 0.03,1.01 ± 0.015
Cc1c(Nc2ncccc2C(=O)O)cccc1C(F)(F)F [Flunixin meglumine],1.1 ± 0.11,1.03 ± 0.037
CCOc1ccc2c(c1)C(C)=CC(C)(C)N2 [Ethoxyquin],0.883 ± 0.014,1.2 ± 0.26
CC(=O)O[C@H]1C(=O)[C@@]2(C)[C@H]([C@H](OC(=O)c3ccccc3)[C@]3(O)C[C@H](OC(=O)[C@H](O)[C@@H](NC(=O)c4ccccc4)c4ccccc4)C(C)=C1C3(C)C)[C@]1(OC(C)=O)CO[C@@H]1C[C@@H]2O [Paclitaxel],0.193 ± 0.01,0.199 ± 0.0046
CC=CC(=O)N(CC)c1ccccc1C [Crotamiton],0.866 ± 0.12,0.929 ± 0.025
CC[C@]12CCCN3CCc4c(n(c5ccccc45)C(=O)C1)[C@@H]32 [Eburnamonine (-)],0.362 ± 0.016,0.643 ± 0.11
C[C@H](O)C(=O)Nc1c(I)c(C(=O)NC(CO)CO)c(I)c(C(=O)NC(CO)CO)c1I [Iopamidol],0.952 ± 0.093,1.09 ± 0.06
